Results: PubChem BioAssay AID1903 (Southern Research Specialized Biocontainment Screening …, 2009)
Hit rate of the full screen: of about 310,000 compounds, about 1,200 (0.39%) were called active. The rule behind the calls is not given here. The list is a sample of the results. Measured potencies and affinities stand elsewhere.

Target: Large T antigen (Simian virus 40) (UniProt P03070)
Experiment: TAg ATPase/helicase activity blockers – biochemical (AID 1903)
Details: SV40 large T antigen ATPase/helicase inhibition assay; at 20 µM; stronger effect = higher value

Sequence of Large T antigen (Simian virus 40) (P03070 whole entry, looked up): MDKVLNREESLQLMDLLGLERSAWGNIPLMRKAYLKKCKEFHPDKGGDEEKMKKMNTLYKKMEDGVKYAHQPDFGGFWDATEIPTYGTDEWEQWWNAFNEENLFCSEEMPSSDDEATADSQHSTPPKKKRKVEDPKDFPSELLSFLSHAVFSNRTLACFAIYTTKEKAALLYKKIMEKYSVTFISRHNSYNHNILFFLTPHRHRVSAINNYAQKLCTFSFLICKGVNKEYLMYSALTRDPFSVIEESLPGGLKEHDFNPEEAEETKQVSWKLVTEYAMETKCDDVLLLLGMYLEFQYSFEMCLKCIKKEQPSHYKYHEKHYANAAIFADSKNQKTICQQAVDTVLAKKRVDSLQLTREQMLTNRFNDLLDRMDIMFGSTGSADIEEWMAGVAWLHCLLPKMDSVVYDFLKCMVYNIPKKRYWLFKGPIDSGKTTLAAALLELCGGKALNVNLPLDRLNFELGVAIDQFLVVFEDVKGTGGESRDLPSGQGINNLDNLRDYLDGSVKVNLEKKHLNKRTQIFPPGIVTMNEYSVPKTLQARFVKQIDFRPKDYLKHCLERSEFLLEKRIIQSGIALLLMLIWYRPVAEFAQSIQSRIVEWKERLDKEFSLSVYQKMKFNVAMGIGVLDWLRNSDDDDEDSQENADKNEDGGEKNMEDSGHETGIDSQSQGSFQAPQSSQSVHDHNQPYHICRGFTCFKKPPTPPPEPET

inhibition, inactive:
O=C(CS(=O)(=O)c1ccccc1)c1cc2ccccc2oc1=O 32.7%, COc1ccc2cc(C(=O)CS(=O)(=O)c3ccccc3)c(=O)oc2c1 3.93%, Cc1cc(NC(=O)c2nn3cccnc3c2Cl)no1 4.99%, Clc1ccc(-c2cnc3ccccc3n2)cc1 5.89%, CN1C(=O)[C@@H]2C[C@@]3([C@@]45C[C@H]6C(=O)N(C)[C@@H](Cc7ccccc7)C(=O)N6[C@@H]4Nc4ccccc45)c4ccccc4N[C@H]3N2C(=O)[C@@H]1Cc1ccccc1 4.57%, O=C(O)CCn1cc(/C=C2\SC(=S)NC2=O)c(-c2ccccc2)n1 1.75%, O=Cc1cn(CCC(=O)O)nc1-c1cccc(Cl)c1 7.59%, COc1ccc(C2(C(=O)Nc3cc(C)on3)CCOCC2)cc1 0.88%, O=C(O)c1cccc(Cn2c(Cl)c(/C=N/NC(=O)c3ccccc3)sc2=O)c1 7.08%, O=C(O)c1cccc(Cn2c(Cl)c(/C=N/Nc3ccccc3)sc2=O)c1 29.6%, CCC(C(=O)NC1CCCCCC1)n1nc(C)c2c(C)n(-c3ccccc3)nc2c1=O (stereo not drawn) 8.34%, COC(=O)c1ccc(NC(=O)CN(C2CCCCC2)S(C)(=O)=O)cc1 -3.48%, Cc1cc([N+](=O)[O-])ccc1N 6.27%, Cc1ccc([N+](=O)[O-])cc1N -1.11%, Cc1ccc(CN2CCN(C/C=C/c3ccc(F)cc3)CC2CCO)o1 (stereo not drawn) 19.4%, Cc1sc2ncn(CC(=O)NCc3ccco3)c(=O)c2c1-c1ccc(F)cc1 14.3%, Cc1ccc(C(=O)N2CC(C)SC2=Nc2cccc(S(=O)(=O)N(C)C)c2)cc1 (stereo not drawn) 18.9%, COc1ccc(/C=N/N2C(=O)CSC2=S)cc1Br 33.2%, CCN=C1S/C(=C\c2cc(Br)c(O)c(OC)c2)C(=O)N1CC 25.1%, COc1cc(/C=N/Nc2cccc(C)c2)cc(Br)c1O 13.3%, CCN=c1scc(C)n1/N=C/c1ccsc1 12.1%, COc1cc(/C=N/N2C(=O)CSC2=S)ccc1O 37.9%, COc1cc(/C=N/n2c(C3CCCCC3)n[nH]c2=S)cc(Br)c1O 12.8%, COc1cc(/C=N/N2CCN(Cc3ccc(Cl)cc3)CC2)cc(Br)c1O 10.9%, CCN=c1scc(C)n1/N=C/c1ccc(O)c(O)c1O 9.52%, COc1ccccc1NC(=O)c1sc2nc(N3CCOCC3)c3c(c2c1N)CCCC3 15.5%, S=c1[nH]nc(-c2ccccn2)n1/N=C/c1c(Cl)cccc1Cl 24.9%, COc1ccccc1N1CCN(C(=O)/C=C/c2ccccc2)CC1 5.64%, COc1ccc(/C=C(/C#N)C(=O)Nc2ccc(C)cc2C)cc1C(=O)O 19.8%, COc1cc(NC(=O)C2=C(N3CCOCC3)/C(=C\c3ccc(Br)cc3)CC2)cc(OC)c1OC -0.46%, O=C(Nc1ccccc1)c1cccc(S(=O)(=O)N2CCCCC2)c1 1.37%, Cn1c2ccccc2c2n[nH]c(=S)nc21 14.8%, CCOC(=O)c1c(S(=O)(=O)NCc2ccc(OC)cc2)c(C)n(C)c1C 8.6%, O=C(CSCC(=O)N1CCCCC1)OCC(=O)c1c[nH]c2ccccc12 7.84%, O=C(CSC1=NS(=O)(=O)c2ccccc2N1)NCCc1ccccc1 10.2%, O=C1CSC(=S)N1/N=C/c1cc(Br)ccc1O 19.8%, COc1cc(/C=N/NC(=O)CC2(C)OCCO2)cc(Br)c1O 18%, COc1cc(/C=N/N=C/c2cc(OC)c(O)c(OC)c2)cc(OC)c1O 36.7%, CCCCCC(=O)N/N=C/c1cc(Br)c(O)c(OC)c1 24.7%, O=C1CSC(=S)N1/N=C/c1ccc(Cl)c([N+](=O)[O-])c1 29.2%, COc1cc(/C=N/N2C(C)CCCC2C)cc(Br)c1O (stereo not drawn) 29.5%, O=C(O)/C=C/c1ccc(S(=O)(=O)Nc2ccc(C(=O)NCC(=O)O)cc2)cc1 -0.46%, Cc1ccccc1OCC(=O)N(CC(C)C)c1c(N)n(CC(C)C)c(=O)[nH]c1=O -0.915%, CCOC(=O)c1sc(Nc2ccc(F)cc2)nc1C 3.22%, O=C(Cc1ccc(Cl)cc1)Nc1ccccc1C(=O)N1CCCCC1 5.13%, C(=N\N1CCN(c2ccccn2)CC1)/c1ccccn1 10.2%, Oc1cccc(/C=N/N2CCN(c3ccccn3)CC2)c1 27.9%, Cn1cccc1/C=N/N1CCN(c2ccccc2)CC1 26.4%, Cc1ccc(/C=N/N2CCN(c3ccccn3)CC2)cc1 3.29%, Cn1cccc1/C=N/N1CCN(Cc2ccc(Cl)cc2)CC1 33.2%, Cn1cccc1/C=N/N1CCN(Cc2ccccc2Cl)CC1 36.4%, O=C1CC(NCCN2CCOCC2)C(=O)N1Cc1ccc(N2CCCC2=O)cc1 (stereo not drawn) 2.31%, O=C(CSc1nc2ccccc2o1)NCCOc1ccccc1 -0.36%, CCOc1ccc(CSCCNC(=S)Nc2ccc(OC)cc2)cc1 18.9%, CCOc1ccc(CCNC(=O)C2CC(=O)N(c3ccc4c(c3)OCCO4)C2)cc1OCC (stereo not drawn) 19.5%, O=C(NCCNc1nccc(C(F)(F)F)n1)c1cccs1 7.79%, CCN(CC)C(=O)CSc1nc2nc(C)cc(C)c2c(=O)[nH]1 3.63%, O=C(Nc1ccc(C2SCCS2)cc1)c1ccccc1 5.93%, Cn1c(N)c(C(=O)COC(=O)CC2CC3CCC2C3)c(=O)n(C)c1=O (stereo not drawn) 12.6%, Cc1ccc(Cl)cc1Nc1nc(-c2cccnc2)cs1 5.81%, Cc1cccc(C)c1NC(=O)CSCCO 7.3%, Cc1cccc(C)c1NC(=O)CSCC(=O)O 11.2%, Brc1c(CSc2nncn2-c2ccccc2)nc2sccn12 3.07%
